Assay [1] is described as follows: NCI Yeast Anticancer Drug Screen. Data for the rad50 strain (AID 155).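 Also: 0% = growth of vehicle-only cultures of the same strain.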 The settings on record: S. cerevisiae rad50 strain growth inhibition, stronger effect = higher value. The procedure, abridged: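 A DNA repair-deficient yeast mutant serves as the test organism; compound-induced growth inhibition is calculated against vehicle-treated cells.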
Assay [2] in a line: NCI Yeast Anticancer Drug Screen. Data for the mec2-1 strain (AID 157). The settings on record: S. cerevisiae mec2-1 strain, stronger effect = higher value. The essentials: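 Yeast mec2-1 mutant treated with compound. Readout: growth inhibition vs vehicle controls.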
The nature of assay [3]: NCI Yeast Anticancer Drug Screen. Data for the sgs1 mgt1 strain (AID 161).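 Also: 0% = growth of cultures given vehicle only.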 The settings on record: S. cerevisiae sgs1 mgt1 strain, stronger effect = higher value. The essentials: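 Genetically altered yeast, compound exposure, growth inhibition relative to vehicle.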
A short description of assay [4]: NCI Yeast Anticancer Drug Screen. Data for the cln2 rad14 strain (AID 165).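 Also: 0% = growth equal to vehicle treated cultures.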 The note with it: S. cerevisiae cln2 rad14 strain, stronger effect = higher value. The procedure, abridged: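 cln2 rad14 yeast strain; compound exposure; growth inhibition read vs vehicle controls.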
A short description of assay [5]: NCI Yeast Anticancer Drug Screen. Data for the bub3 strain (AID 167). The settings on record: S. cerevisiae bub3 mutant strain, stronger effect = higher value. The procedure, abridged:
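Inhibition values come from growth of compound-treated mutant yeast normalised to vehicle-treated controls.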

Assay [6] in a line: NCI Yeast Anticancer Drug Screen. Data for the mlh1 rad18 strain (AID 175). The settings on record: S. cerevisiae mlh1 rad18 strain growth inhibition, stronger effect = higher value. The procedure, abridged:
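Yeast w/ defined DNA-repair lesions; compound exposure; growth vs vehicle controls → % inhibition.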

Where [7] appears, read: at 5.0 µM (retest, dose inferred, filed as 0.5).
Setting [8] is: at 50.0 µM (retest, dose inferred, filed as 5.0).

This is part of a sample that, as a whole, favours compounds with a hit. Of some 79,000 tested, about 15% had one in any assay. Unmarked numbers belong to inactive results. Active and inactive are the calls of the source. Rule as the data show it: active = growth inhibition above about 70%; inactive = the rest.

With `CCC(=O)N(CCC(C)C)c1ccccc1`, the growth inhibition in assay [1] (setting [7]) is 3%; in assay [1] (setting [8]) it was 7%; in assay [1] (at 50.0 µM), 11.8%; in assay [2] (setting [7]), -2%; in assay [2] (setting [8]), 2%; in assay [2] (at 50.0 µM), -2.15%. Further, the growth inhibition in assay [3] (setting [7]) is 0%; in assay [3] (setting [8]), 1%; in assay [3] (at 50.0 µM), -8.65%; in assay [4] (setting [7]), 3%; in assay [4] (setting [8]), 4%; in assay [4] (at 50.0 µM), 41.1%. For the same compound, the growth inhibition is 3% in assay [5] (setting [7]); -11% in assay [5] (setting [8]); -18.6% in assay [5] (at 50.0 µM); 3% in assay [6] (setting [7]); 2% in assay [6] (setting [8]); -11.9% in assay [6] (at 50.0 µM).
As to `Cc1cc(C(=O)O)c(C)cc1SSc1cc(C)c(C(=O)O)cc1C`, the growth inhibition in assay [1] (setting [7]) is -12%; in assay [1] (setting [8]) it was 72% (active); in assay [1] (at 50.0 µM) it was 51.4%; in assay [2] (setting [7]) it was 11%; in assay [2] (setting [8]), 74% (active); in assay [2] (at 50.0 µM) it was 9.25%. The growth inhibition is 4% in assay [3] (setting [7]); 76% (active) in assay [3] (setting [8]); 54.7% in assay [3] (at 50.0 µM); -5% in assay [4] (setting [7]); 70% (active) in assay [4] (setting [8]); 3.7% in assay [4] (at 50.0 µM). In addition, the growth inhibition in assay [5] (setting [7]) was -13%; in assay [5] (setting [8]) it was 63%; in assay [5] (at 50.0 µM) it was 41.4%; in assay [6] (setting [7]), -3%; in assay [6] (setting [8]), 81% (active); in assay [6] (at 50.0 µM) it was 69.2%.
For the compound `Nc1ccccc1CC(c1c[nH]c2ccccc12)c1c[nH]c2ccccc12`, the growth inhibition is 4% in assay [1] (setting [7]); 7% in assay [1] (setting [8]); 94% (active) in assay [1] (at 50.0 µM); 1% in assay [2] (setting [7]); 17% in assay [2] (setting [8]); 95% (active) in assay [2] (at 50.0 µM). The growth inhibition in assay [3] (setting [7]) was 1%; in assay [3] (setting [8]), 10%; in assay [3] (at 50.0 µM) it was 94.4% (active); in assay [4] (setting [7]), 93% (active); in assay [4] (setting [8]), -7%; in assay [4] (at 50.0 µM), 90.5% (active). For the same compound, the growth inhibition in assay [5] (setting [7]) was 2%; in assay [5] (setting [8]), 26%; in assay [5] (at 50.0 µM), 93% (active); in assay [6] (setting [7]), 4%; in assay [6] (setting [8]), 27%; in assay [6] (at 50.0 µM), 93.8% (active).
Regarding `CN(C(=O)c1ccccc1)C1(COC(=O)c2ccccc2)CCCCC1`, the growth inhibition is -6% in assay [1] (setting [7]); 3% in assay [1] (setting [8]); 16.1% in assay [1] (at 50.0 µM); -28% in assay [2] (setting [7]); -9% in assay [2] (setting [8]); -5.95% in assay [2] (at 50.0 µM). Further, the growth inhibition in assay [3] (setting [7]) is -25%; in assay [3] (setting [8]), -11%; in assay [3] (at 50.0 µM), -2.75%; in assay [4] (setting [7]) it was 1%; in assay [4] (setting [8]), 1%; in assay [4] (at 50.0 µM), 21.3%. The growth inhibition in assay [5] (setting [7]) is 21%; in assay [5] (setting [8]), 28%; in assay [5] (at 50.0 µM), 65.7%; in assay [6] (setting [7]), 16%; in assay [6] (setting [8]), 6%; in assay [6] (at 50.0 µM), 9.9%.
With `O=C1c2ccccc2C(=O)c2cc(O)ccc21`, the growth inhibition in assay [1] (setting [7]) was 34%; in assay [1] (setting [8]) it was 91% (active); in assay [1] (at 50.0 µM) it was 84.8% (active); in assay [2] (setting [7]), -13%; in assay [2] (setting [8]) it was 77% (active); in assay [2] (at 50.0 µM), 56.1%. Further, the growth inhibition in assay [3] (setting [7]) was 2%; in assay [3] (setting [8]), 82% (active); in assay [3] (at 50.0 µM), 69%; in assay [4] (setting [7]), 11%; in assay [4] (setting [8]) it was 54%; in assay [4] (at 50.0 µM) it was 64.4%. Besides, the growth inhibition in assay [5] (setting [7]) is 44%; in assay [5] (setting [8]), 84% (active); in assay [5] (at 50.0 µM) it was 80.3% (active); in assay [6] (setting [7]), 15%; in assay [6] (setting [8]), 87% (active); in assay [6] (at 50.0 µM), 85% (active).
In the case of `CCS(=O)(=O)c1ccc(NC(=O)OC2CC(C)CCC2C(C)C)cc1` (centres undefined), the growth inhibition in assay [1] (setting [7]) was 14%; in assay [1] (setting [8]), 90% (active); in assay [1] (at 50.0 µM) it was 90.5% (active); in assay [2] (setting [7]), 18%; in assay [2] (setting [8]), 94% (active); in assay [2] (at 50.0 µM) it was 91.6% (active). The growth inhibition is 15% in assay [3] (setting [7]); 91% (active) in assay [3] (setting [8]); 89.5% (active) in assay [3] (at 50.0 µM); 12% in assay [4] (setting [7]); 91% (active) in assay [4] (setting [8]); 86.7% (active) in assay [4] (at 50.0 µM). The growth inhibition in assay [5] (setting [7]) is 11%; in assay [5] (setting [8]), 94% (active); in assay [5] (at 50.0 µM), 90.8% (active); in assay [6] (setting [7]), 20%; in assay [6] (setting [8]) it was 92% (active); in assay [6] (at 50.0 µM), 92.1% (active).
As for `COc1cc2c(c(O)c1OC)-c1c(cc(OC)c(OC)c1OC)CC(C)C(C)C2` (centres undefined), the growth inhibition in assay [1] (setting [7]) was -23%; in assay [1] (setting [8]), 27%; in assay [1] (at 50.0 µM), 66.9%; in assay [2] (setting [7]), -23%; in assay [2] (setting [8]) it was 11%; in assay [2] (at 50.0 µM) it was 46.7%. Further, the growth inhibition was -15% in assay [3] (setting [7]); 63% in assay [3] (setting [8]); 74.7% (active) in assay [3] (at 50.0 µM); -10% in assay [4] (setting [7]); 61% in assay [4] (setting [8]); 51.5% in assay [4] (at 50.0 µM). Besides, the growth inhibition in assay [5] (setting [7]) was 9%; in assay [5] (setting [8]), 53%; in assay [5] (at 50.0 µM), 60%; in assay [6] (setting [7]), 6%; in assay [6] (setting [8]), 59%; in assay [6] (at 50.0 µM), 18.7%.
In the case of `CC1=C(C(=O)Nc2ccccc2Cl)C(c2cccc([N+](=O)[O-])c2)C(C(=O)Nc2ccccc2Cl)=C(C)N1`, the growth inhibition in assay [1] (setting [7]) was -12%; in assay [1] (setting [8]) it was 53%; in assay [1] (at 50.0 µM) it was 11.8%; in assay [2] (setting [7]), 27%; in assay [2] (setting [8]) it was 67%; in assay [2] (at 50.0 µM) it was 30.2%. Moreover, the growth inhibition in assay [3] (setting [7]) was -10%; in assay [3] (setting [8]), 51%; in assay [3] (at 50.0 µM), 20.4%; in assay [4] (setting [7]) it was 11%; in assay [4] (setting [8]), 61%; in assay [4] (at 50.0 µM) it was 1.9%. In addition, the growth inhibition in assay [5] (setting [7]) is 21%; in assay [5] (setting [8]) it was 80% (active); in assay [5] (at 50.0 µM) it was 27.9%; in assay [6] (setting [7]), 13%; in assay [6] (setting [8]), 63%; in assay [6] (at 50.0 µM), 13.3%.

The values are drawn from PubChem BioAssay (NCI).
